PubChem BioAssay
Activity calls are given as the source filed them. Unless noted, no rule for the calls is given here.

Legend:
[1] = tested on: Wnt5a (protein binding on small-molecule microarray); assay: Wnt5a binders on small-molecule microarray, primary screen, biophysical, 635/667 nm fluorescence (AID 1142); conditions: 635 nm fluorescence, higher = more signal;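 also: fluorescence read at 667 nm with signal to noise per printed feature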
[2] = cell viability in Huh7 cells, primary screen, cytotoxicity control for HCV replication inhibitor project, CellTiter-Glo luminescence, basal, 48 h (AID 1143); conditions: Huh7 HCV replicon, higher = more signal, called active from +8 up or from −8 down;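 also: Huh7 hepatoma cells carrying a hepatitis C replication reporter with no stimulus; test concentration not given here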
[3] = CREB reporter modulators without forskolin, primary screen, cell-based, PC12, CRE-LacZ reporter, unstimulated (AID 1145); conditions: no forskolin, luminescence, 4.5 h, higher = more signal, called active from +8 up or from −8 down
[4] = CREB reporter modulators under forskolin, primary screen, cell-based, PC12, CRE-LacZ reporter, forskolin-stimulated (AID 1146); conditions: luminescence, 4.5 h, higher = more signal, called active from +8 up or from −8 down;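 also: PC12 cells with 6xCRE LacZ reporter stimulated by forskolin 10 µM; beta-galactosidase reporter signal reflecting CREB driven transcription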
[5] = biological target: Streptavidin (Streptomyces avidinii) (UniProt P22629); assay: streptavidin binders on small-molecule microarray, primary screen, artefact control for SMM compound annotation, biophysical, 635/667 nm fluorescence (AID 1147); conditions: streptavidin binding, higher = more signal;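 also: signal reflects streptavidin binding to arrayed compounds as a control protein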
Sequence of Streptavidin (Streptomyces avidinii) (P22629 whole entry, looked up): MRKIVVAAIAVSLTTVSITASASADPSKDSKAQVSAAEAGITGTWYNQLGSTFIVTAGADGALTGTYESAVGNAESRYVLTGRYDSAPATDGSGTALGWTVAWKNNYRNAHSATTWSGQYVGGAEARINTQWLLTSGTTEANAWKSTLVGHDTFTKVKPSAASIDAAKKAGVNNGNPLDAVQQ

[6] = small-molecule binders of probe aInhba, primary screen, biochemical, small-molecule microarray, 635/667 nm fluorescence (AID 1148); conditions: higher = more signal;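 also: score merges 667nm spot fluorescence with signal-to-noise for antibody binding to printed compounds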
[7] = biological target: Torsin-1A (Homo sapiens) (UniProt O14656); assay: torsin A binders from cell lysate, primary screen, small-molecule microarray, wild-type, 635/667 nm (AID 1149); conditions: COS7 hTOR1A-WT lysate, 635 nm fluorescence, higher = more signal
Sequence of Torsin-1A (Homo sapiens) (O14656 whole entry, looked up): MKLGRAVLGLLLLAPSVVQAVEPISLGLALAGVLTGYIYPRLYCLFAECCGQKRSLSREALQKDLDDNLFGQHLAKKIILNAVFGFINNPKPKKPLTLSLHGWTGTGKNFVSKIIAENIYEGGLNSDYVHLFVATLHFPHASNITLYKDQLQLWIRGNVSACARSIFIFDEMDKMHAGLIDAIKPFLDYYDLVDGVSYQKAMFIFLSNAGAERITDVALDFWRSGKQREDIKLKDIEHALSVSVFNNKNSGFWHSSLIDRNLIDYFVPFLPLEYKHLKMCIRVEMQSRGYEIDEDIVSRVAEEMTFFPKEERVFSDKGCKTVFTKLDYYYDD

[8] = biological target: Torsin-1A (Homo sapiens) (UniProt O14656); assay: small-molecule binders of mutant TOR1A in lysate, primary screen, cell lysate, small-molecule microarray, COS7 lysate, 635/667 nm fluorescence (AID 1150); conditions: COS7 hTOR1A mutant lysate, 635 nm fluorescence, higher = more signal;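 also: score pools 667 nm emission and signal to noise measuring lysate protein binding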
[9] = tested on: Sonic hedgehog protein (Shh); assay: small-molecule binders of Shh protein, primary screen, biochemical, small-molecule microarray, 635/667 nm fluorescence (AID 1151); conditions: small-molecule microarray binding, 635 nm fluorescence; higher = more signal;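 also: Shh protein binding to compounds spotted on small-molecule microarray slides; score combines spot fluorescence intensity with signal-to-noise across triplicate slides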
[10] = E. coli DRC41 culture turbidity changes, primary screen, E. coli filamentation inducer project, strain DRC41, OD650, 48 h (AID 1152);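 also: E. coli MC1000 strain DRC41 lacking acrAB efflux pump and sulA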; conditions: E. coli DRC41 (acrAB sulA), higher = more signal, called active from +8 up or from −8 down
[11] = small-molecule binders of probe aLefty1, primary screen, biochemical, small-molecule microarray, 635/667 nm fluorescence (AID 1153); conditions: higher = more signal;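 also: score merges spot fluorescence with signal-to-noise ratio from the scanned slide images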
[12] = PSAC antagonists in infected red cells, primary screen, cell-based, P. falciparum Indochina, OD700, 1 h (AID 1154); conditions: P. falciparum Indochina infected RBC osmotic lysis, higher = more signal, called active from +8 up or from −8 down
[13] = PSAC antagonists in infected red cells, primary screen, cell-based, P. falciparum Indochina, OD700, 2 h (AID 1155);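 also: lysis reports solute entry through the parasite surface anion channel PSAC; channel blockers reduce lysis of infected cells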; conditions: P. falciparum Indochina infected erythrocytes, osmotic lysis OD700; higher = more signal, called active from +8 up or from −8 down
[14] = osmotic lysis modulators in infected erythrocytes, primary screen, PSAC antagonist project, cell-based, P. falciparum Indochina, OD700, 3 h (AID 1156); conditions: higher = more signal, called active from +8 up or from −8 down
[15] = PSAC antagonists in infected red cells, primary screen, cell-based, P. falciparum Indochina, OD700, 18 h (AID 1157); conditions: P. falciparum Indochina infected erythrocytes, osmotic lysis OD700, 18 h; higher = more signal, called active from +8 up or from −8 down
[16] = modulators of S6 phosphorylation in cells, primary screen, cell-based, A549, cytoblot, luminescence, serum-stimulated (AID 1158); conditions: A549 phospho-S6 cytoblot, 5 h, higher = more signal;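 also: serum-stimulated A549 lung adenocarcinoma cells; signal is phosphorylated S6 detected by cytoblot immunostaining with HRP secondary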
[17] = biological target: NADPH oxidase 2 (Homo sapiens) (UniProt P04839); assay: NOX2-dependent H2O2 signal modulators, primary screen, NOX inhibitor project, cell-based, HEK293-NOX2, PMA-stimulated, Amplex Red fluorescence (AID 1159); conditions: 45 min, higher = more signal, called active from +8 up or from −8 down; also: test concentration not given here
Sequence of NADPH oxidase 2 (Homo sapiens) (P04839 whole entry, looked up): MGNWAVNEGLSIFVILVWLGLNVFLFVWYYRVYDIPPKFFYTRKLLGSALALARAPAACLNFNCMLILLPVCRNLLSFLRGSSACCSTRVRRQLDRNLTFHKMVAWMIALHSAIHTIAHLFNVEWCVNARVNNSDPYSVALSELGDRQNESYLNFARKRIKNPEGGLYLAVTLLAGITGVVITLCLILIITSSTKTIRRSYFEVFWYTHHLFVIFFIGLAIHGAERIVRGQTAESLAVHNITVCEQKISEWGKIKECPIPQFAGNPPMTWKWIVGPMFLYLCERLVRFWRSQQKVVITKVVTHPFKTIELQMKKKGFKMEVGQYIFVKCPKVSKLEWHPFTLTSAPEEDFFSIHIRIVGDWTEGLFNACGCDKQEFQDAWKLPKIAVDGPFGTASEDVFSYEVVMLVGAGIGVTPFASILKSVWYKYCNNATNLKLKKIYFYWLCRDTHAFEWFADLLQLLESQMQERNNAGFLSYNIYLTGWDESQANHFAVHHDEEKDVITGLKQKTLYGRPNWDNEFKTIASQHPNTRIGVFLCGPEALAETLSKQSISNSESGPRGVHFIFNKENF

[18] = biological target: NADPH oxidase 4 (Homo sapiens) (UniProt Q9NPH5); assay: NOX4-dependent H2O2 signal modulators, primary screen, NOX inhibitor project, cell-based, HEK293-NOX4, tetracycline-induced, Amplex Red fluorescence (AID 1160); conditions: 45 min, higher = more signal, called active from +8 up or from −8 down
Sequence of NADPH oxidase 4 (Homo sapiens) (Q9NPH5 whole entry, looked up): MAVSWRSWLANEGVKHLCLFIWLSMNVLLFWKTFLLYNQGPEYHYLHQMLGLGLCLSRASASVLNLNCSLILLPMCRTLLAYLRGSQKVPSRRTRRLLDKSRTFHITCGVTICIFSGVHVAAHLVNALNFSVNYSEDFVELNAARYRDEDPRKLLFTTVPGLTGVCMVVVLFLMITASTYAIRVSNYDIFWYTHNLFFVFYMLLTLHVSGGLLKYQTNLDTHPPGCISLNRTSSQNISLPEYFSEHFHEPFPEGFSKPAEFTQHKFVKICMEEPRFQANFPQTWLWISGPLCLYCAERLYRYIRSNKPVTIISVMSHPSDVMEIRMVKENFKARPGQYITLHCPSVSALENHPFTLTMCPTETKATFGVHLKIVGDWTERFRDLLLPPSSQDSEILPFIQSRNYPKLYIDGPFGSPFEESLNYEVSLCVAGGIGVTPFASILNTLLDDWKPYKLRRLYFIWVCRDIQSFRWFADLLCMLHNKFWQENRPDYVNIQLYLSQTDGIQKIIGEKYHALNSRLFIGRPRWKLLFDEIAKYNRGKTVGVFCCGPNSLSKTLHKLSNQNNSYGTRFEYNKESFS

[19] = biological target: NADPH oxidase 5 (Homo sapiens) (UniProt Q96PH1); assay: NOX5-dependent H2O2 signal modulators, primary screen, NOX inhibitor project, cell-based, HEK293-NOX5, Amplex Red fluorescence (AID 1161); conditions: HEK293-NOX5, ionomycin, 45 min, higher = more signal
Sequence of NADPH oxidase 5 (Homo sapiens) (Q96PH1 whole entry, looked up): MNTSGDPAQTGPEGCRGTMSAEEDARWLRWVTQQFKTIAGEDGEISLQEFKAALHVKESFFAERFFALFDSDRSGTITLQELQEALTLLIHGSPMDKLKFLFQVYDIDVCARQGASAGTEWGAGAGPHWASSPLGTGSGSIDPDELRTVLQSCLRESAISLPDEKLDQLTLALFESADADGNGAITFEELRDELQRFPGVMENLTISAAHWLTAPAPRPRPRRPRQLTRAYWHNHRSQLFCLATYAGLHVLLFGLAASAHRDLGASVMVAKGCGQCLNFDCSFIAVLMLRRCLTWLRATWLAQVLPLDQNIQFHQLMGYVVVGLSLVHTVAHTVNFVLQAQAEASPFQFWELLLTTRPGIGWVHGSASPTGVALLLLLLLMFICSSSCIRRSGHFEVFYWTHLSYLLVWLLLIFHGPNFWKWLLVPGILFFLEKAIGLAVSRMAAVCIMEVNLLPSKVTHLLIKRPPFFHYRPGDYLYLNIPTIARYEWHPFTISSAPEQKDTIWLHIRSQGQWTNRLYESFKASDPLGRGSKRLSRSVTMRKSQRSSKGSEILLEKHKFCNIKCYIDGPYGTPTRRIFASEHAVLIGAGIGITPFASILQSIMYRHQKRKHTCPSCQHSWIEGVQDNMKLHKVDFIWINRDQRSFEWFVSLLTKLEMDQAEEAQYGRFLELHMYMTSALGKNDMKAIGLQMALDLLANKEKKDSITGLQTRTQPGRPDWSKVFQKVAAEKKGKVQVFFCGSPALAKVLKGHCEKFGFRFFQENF

[20] = P. aeruginosa biofilm formation inhibitors, primary screen, PAO1 strain, BacTiter-Glo luminescence, LB-PBS (AID 1144); conditions: 12 h, higher = more signal

Compound: CCCNC(=O)[C@@H]1c2ccccc2C(=O)N(Cc2cc(F)cc(C(F)(F)F)c2)[C@H]1c1ccc(CO)cc1
- composite z-score [1]: 0.411
- z-score [2]: -2.08 (inactive)
- z-score [3]: -0.529 (inactive)
- z-score [4]: -1.53 (inactive)
- composite z-score [5]: 0.568
- composite z-score [6]: 0.157
- composite z-score [7]: 0.528
- composite z-score [8]: 0.457
- composite z-score [9]: 1.93
- z-score [10]: 1.86 (inactive)
- composite z-score [11]: 0.251
- z-score [12]: 2.1 (inactive)
- z-score [13]: -0.314 (inactive)
- z-score [14]: 0.064 (inactive)
- z-score [15]: -0.73 (inactive)
- z-score [16]: 1.74
- z-score [17]: 1.2 (inactive)
- z-score [18]: 0.609 (inactive)
- z-score [19]: 0.676

Compound: C=CCC(OC(C)=O)[C@@H]1[C@@H](N(Cc2ccc(-c3ccccc3)cc2)C(=O)c2ccc(-c3ccccc3)cc2)c2cc(OCCCO)ccc2N1C(=O)Cc1ccc(OC)cc1 (stereo not given in full)
- composite z-score [1]: 0.0459
- z-score [2]: -0.178 (inactive)
- z-score [20]: 0.318 (inactive)
- z-score [3]: -0.0247 (inactive)
- z-score [4]: 0.522 (inactive)
- composite z-score [5]: 0.573
- composite z-score [6]: -0.0774
- composite z-score [7]: -0.096
- composite z-score [8]: -0.37
- composite z-score [9]: 0.346
- z-score [10]: -0.685 (inactive)
- composite z-score [11]: 0.149
- z-score [12]: 0.572 (inactive)
- z-score [13]: -0.402 (inactive)
- z-score [14]: -0.501 (inactive)
- z-score [15]: -0.184 (inactive)
- z-score [16]: -0.192
- z-score [17]: -1.56 (inactive)
- z-score [18]: 1.2 (inactive)
- z-score [19]: 1.41

Compound: C#CCCCON=C1C[C@@H](O)[C@@H](O)[C@@H]2[C@@H]3C(=O)N(Cc4ccc5c(c4)OCO5)C(=O)[C@@H]3CC[C@@H]12
- composite z-score [1]: -0.323
- z-score [2]: -0.209 (inactive)
- z-score [20]: 1.86 (inactive)
- z-score [3]: -0.56 (inactive)
- z-score [4]: -0.157 (inactive)
- composite z-score [5]: 0.571
- composite z-score [6]: -0.0245
- composite z-score [7]: -0.345
- composite z-score [8]: -0.151
- composite z-score [9]: 0.9
- z-score [10]: 0.741 (inactive)
- composite z-score [11]: 0.137
- z-score [16]: -0.0259
- z-score [17]: 0.192 (inactive)
- z-score [18]: 0.773 (inactive)
- z-score [19]: -0.019

Compound: C=CCC(OC(C)=O)[C@@H]1[C@@H](N(Cc2cccc3ccccc23)C(=O)Cc2ccc(F)cc2)c2cc(OCCCO)ccc2N1C(=O)Cc1ccc2ccccc2c1 (stereo not given in full)
- composite z-score [1]: -0.0893
- z-score [2]: -0.288 (inactive)
- z-score [20]: -0.688 (inactive)
- z-score [3]: -0.36 (inactive)
- z-score [4]: 1.17 (inactive)
- composite z-score [5]: -0.11
- composite z-score [6]: -0.101
- composite z-score [7]: -0.52
- composite z-score [8]: 0.169
- composite z-score [9]: 0.332
- z-score [10]: 0.576 (inactive)
- composite z-score [11]: -0.0162
- z-score [12]: 1.71 (inactive)
- z-score [13]: 0.605 (inactive)
- z-score [14]: -0.0952 (inactive)
- z-score [15]: 0.434 (inactive)
- z-score [16]: 0.163
- z-score [17]: -0.606 (inactive)
- z-score [18]: 0.626 (inactive)
- z-score [19]: 0.765

Compound: COC(=O)Cn1c(C(=O)N2CCCC2)cc2c1C[C@H]1CN(C(=O)c3ccccc3)[C@@](Cc3ccccc3)(C(=O)OC)[C@@H]21
- composite z-score [1]: -0.0963
- z-score [2]: -0.259 (inactive)
- z-score [20]: -0.195 (inactive)
- z-score [3]: -0.572 (inactive)
- z-score [4]: -0.402 (inactive)
- composite z-score [5]: 0.344
- composite z-score [6]: 0.158
- composite z-score [7]: -0.531
- composite z-score [8]: -0.0683
- composite z-score [9]: -1.04
- z-score [10]: -0.406 (inactive)
- composite z-score [11]: 0.257
- z-score [12]: 1.54 (inactive)
- z-score [13]: 0.104 (inactive)
- z-score [14]: 0.16 (inactive)
- z-score [15]: 0.469 (inactive)
- z-score [16]: 0.136
- z-score [17]: 0.489 (inactive)
- z-score [18]: 0.217 (inactive)
- z-score [19]: -2.54
